Laboratory results published in PubChem BioAssay (NCI).
The panel holds about 83,000 compounds, 20% with a hit somewhere; the sample as a whole holds those more often.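 Interpretation: 100, growth as untreated; towards 0, rising growth inhibition; 0, no net growth; 0 to -100, cell death. Compounds scoring below 10 were considered active.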 Active and inactive are the calls of the source.

Tests used:
Assay in all cases: NCI-60 one-dose screen, 48 h (100 = growth as untreated, 0 = no growth, -100 = all killed)
Details in all cases: 10 µM unless noted
[1] = system: HCT-15 colon
[2] = system: HT29 colon
[3] = system: SNB-75 CNS
[4] = system: SNB-19 CNS
[5] = system: U251 CNS
[6] = system: PC-3 prostate
[7] = system: SK-MEL-5 melanoma
[8] = system: UACC-62 melanoma
[9] = system: SK-MEL-28 melanoma

Measured: growth

NC1=NN(c2ccccc2)C(=O)/C1=C/c1ccc(Cl)cc1
inactive: [1] 99.4% | [2] 102% | [3] 105% | [4] 96.9% | [5] 98.1% | [6] 82.8% | [7] 101% | [8] 81.2% | [9] 95%

COc1ccc2c(c1)c(-c1nc(-c3c[nH]c4ncccc34)cs1)cn2C
inactive: [1] 51.6% | [2] 55.6% | [3] 76.1% | [4] 92.7% | [5] 75.3% | [6] 61.1% | [7] 79.4% | [8] 67.6% | [9] 87.9%

O=C1CN(c2ccccc2)C(=O)C1C(=O)Nc1ccc(Cl)c(Cl)c1 (stereo unspecified)
inactive: [1] 27.9% [100 µM] | [6] 27.1% [100 µM] | [9] 33.4% [100 µM]
active: [2] 3.98% [100 µM] | [3] 6.38% [100 µM] | [4] 3.37% [100 µM] | [5] -7.08% [100 µM] | [7] -6.23% [100 µM] | [8] -3.41% [100 µM]

Cn1cc(-c2nc(-c3c[nH]c4ncccc34)cs2)c2ccccc21
inactive: [1] 64.3% | [2] 88.2% | [3] 77.6% | [4] 92.8% | [5] 96.6% | [6] 80.6% | [7] 94.2% | [8] 84.6% | [9] 105%

O=C(/C=C/c1cccc(O)c1)c1ccccc1O
inactive: [1] 92.9% | [2] 87.7% | [3] 72% | [4] 90.1% | [5] 77% | [6] 83.8% | [7] 92.3% | [8] 87.4% | [9] 98.2%

Cc1ccc(S(=O)(=O)Nc2ccc(-c3cc(-c4cccc(F)c4)c(C#N)c(=O)[nH]3)cc2)cc1
inactive: [1] 58.2% | [2] 54.6% | [3] 85% | [4] 84.3% | [5] 71% | [6] 68.8% | [7] 82% | [8] 60.3% | [9] 97.4%

C=C(C)[C@@H]1CC[C@]2(c3nnc(-c4ccncc4)o3)CC[C@]3(C)[C@H](CC[C@@H]4[C@@]5(C)CCC(=O)NC(C)(C)[C@@H]5CC[C@]43C)[C@@H]12
inactive: [1] 100% | [2] 99.6% | [3] 93.7% | [4] 92.5% | [5] 96% | [6] 69.5% | [7] 90.1% | [8] 79.7% | [9] 109%

N=C(N)N=Nc1ccc(O)cc1
inactive: [1] 45.9% [100 µM] | [2] 31.9% [100 µM] | [3] 56.3% [100 µM] | [4] 56.8% [100 µM] | [5] 40.5% [100 µM] | [6] 38.1% [100 µM] | [7] 85.9% [100 µM] | [8] 86.6% [100 µM] | [9] 104% [100 µM]

Cc1ccc(-c2ccc(/C=C(\C#N)c3nc(-c4ccco4)cs3)o2)cc1
inactive: [1] 69.2% | [2] 102% | [3] 84.9% | [4] 99.6% | [5] 98.7% | [6] 100% | [7] 87.8% | [8] 87.5% | [9] 112%

N#C/C(=C\c1ccc(-c2ccccc2)o1)c1nc(-c2ccco2)cs1
inactive: [1] 47.6% | [2] 99.8% | [3] 91.9% | [4] 94.1% | [5] 98.3% | [6] 77.8% | [7] 73.5% | [8] 77.9% | [9] 105%

C=C(C)[C@@H]1CC[C@]2(C=NCCCNCCCCNCCCN)CC[C@]3(C)[C@H](CC[C@@H]4[C@@]5(C)CCCNC(C)(C)[C@@H]5CC[C@]43C)[C@@H]12
inactive: [1] 82.6% | [2] 39% | [3] 114% | [4] 88.3% | [5] 91.6% | [6] 85.9% | [7] 96% | [8] 100% | [9] 111%

Cc1csc(Nc2nc(-c3ccc(Cl)cc3)nc(C(Cl)(Cl)Cl)n2)n1
inactive: [1] 84.1% | [2] 63.1% | [3] 89.4% | [4] 72.9% | [5] 72.8% | [6] 74.1% | [7] 93.1% | [8] 83.2% | [9] 92%

CC(=O)OC[C@]12CC[C@@H](/C(C)=N/O)[C@@H]1[C@H]1CC[C@@H]3[C@@]4(C)CCCNC(C)(C)[C@@H]4CC[C@@]3(C)[C@]1(C)CC2
inactive: [1] 60.1% | [2] 59.6% | [3] 63.9% | [4] 83.1% | [5] 68.7% | [6] 42.5% | [7] 51.3% | [8] 66.5% | [9] 86%

Cc1nn(-c2ccc(Br)cc2)c2nc3[nH]c(=O)[nH]c(=O)c3nc12
inactive: [1] 104% | [2] 101% | [3] 74.6% | [4] 104% | [5] 101% | [6] 111% | [7] 100% | [8] 102% | [9] 91.2%

N=C(N)c1ccc(-c2ccc(-c3cc(F)cc(F)c3)o2)nc1
inactive: [1] 77.4% | [2] 26.2% | [3] 72.1% | [4] 93.2% | [5] 85.9% | [6] 82.4% | [7] 88.7% | [8] 96.3% | [9] 98.7%

COc1cc(C(=O)/C=C/c2cc(-c3ccc4c(c3)OCO4)n[nH]2)cc(OC)c1OC
inactive: [1] 19.6% | [3] 26.7% | [4] 33.2% | [7] 63% | [8] 55.7% | [9] 76.2%
active: [2] 3.4% | [5] 5.54% | [6] 6.51%

Cc1ccc(Sc2sc(-c3ccccc3)nc2[P+](c2ccccc2)(c2ccccc2)c2ccccc2)cc1
inactive: [4] 10.4% | [5] 13.8% | [9] 25.5%
active: [1] 1.24% | [2] 3.9% | [3] -3.74% | [6] -30.6% | [7] -97.6% | [8] -33.7%

C=C1CC[C@@H](C(=O)OC)Cc2nc(C)ccc21
inactive: [1] 102% | [2] 104% | [3] 100% | [4] 97.1% | [5] 103% | [6] 98.4% | [7] 101% | [8] 96.9% | [9] 107%

CCSc1ncnc2c1ncn2C1OC(CO)C(O)C1O (stereo unspecified)
inactive: [1] 30.9% | [2] 19.1% | [3] 57% | [4] 34.1% | [5] 54.5% | [6] 16.8% | [7] 32.6% | [8] 50.7% | [9] 83.1%

Cc1csc(Nc2nc(-c3cccc(Br)c3)nc(C(Cl)(Cl)Cl)n2)n1
inactive: [1] 59.3% | [2] 18.9% | [3] 52.5% | [4] 39.8% | [5] 35.8% | [6] 48.9% | [7] 91.1% | [8] 60.5% | [9] 47%

CCCCCC1CCCCN1C(=O)OCC (stereo unspecified)
inactive: [1] 96% | [2] 101% | [3] 88.4% | [4] 105% | [5] 96.7% | [6] 91.9% | [7] 116% | [8] 105% | [9] 106%

Cn1c2c(c3ccc(Cl)cc31)-n1cccc1C2=O
inactive: [1] 83.5% | [2] 70.8% | [3] 87.5% | [4] 85.5% | [5] 89.3% | [6] 101% | [7] 98.4% | [8] 89.8% | [9] 109%

COc1cc(-c2c(C#N)c(-c3cccs3)nc3c2c(-c2ccccc2)nn3-c2ccccc2)ccc1O
inactive: [1] 73.5% | [2] 74.8% | [3] 79.8% | [4] 98.9% | [5] 78.3% | [6] 66% | [7] 94.9% | [8] 83.5% | [9] 96.1%

Nc1nc2c(c(=O)[nH]1)C(c1ccc3c(c1)OCO3)C=C(C(=O)O)N2 (stereo unspecified)
inactive: [1] 111% | [2] 108% | [3] 85.6% | [4] 104% | [5] 101% | [6] 113% | [7] 102% | [8] 116% | [9] 96.2%

CC(=O)O[C@H]1CC[C@@]2(C)C(=CC[C@@H]3[C@@H]2CC[C@]2(C)C(=O)N(O)C(=O)C[C@@H]32)C1
inactive: [1] 58.9% | [2] 89.2% | [3] 75.8% | [4] 95.5% | [5] 69.3% | [6] 75.7% | [7] 98.4% | [8] 100% | [9] 89.6%

CN(CSc1ccc(Cl)cc1)c1ccc(CSc2ccc(Cl)cc2)cc1
inactive: [1] 62.8% | [2] 96.8% | [3] 86% | [4] 84.7% | [5] 53.6% | [6] 38.4% | [7] 70.9% | [8] 84% | [9] 79.9%

C#CCn1c(C)cc(C)c(C#N)c1=O
inactive: [1] 105% | [2] 120% | [3] 103% | [4] 95.4% | [5] 100% | [6] 104% | [7] 104% | [8] 99% | [9] 109%

COc1cc(-c2cc(-c3nc4cc(Cl)c(Cl)cc4[nH]3)[nH]n2)cc(OC)c1OC
inactive: [1] 52% | [2] 72.6% | [3] 70.4% | [4] 78.1% | [5] 75.7% | [7] 19.6% | [8] 24.1% | [9] 47.6%
active: [6] 5.57%

Cc1cccc2c1NC(=O)[C@@]21[C@H](C(=O)c2ccccc2)[C@]2(C(=O)Nc3ccccc32)[C@H]2CCCN21
active: [1] 9.8% [100 µM] | [2] 3.18% [100 µM] | [3] -25.4% [100 µM] | [4] -5.94% [100 µM] | [5] 1.7% [100 µM]
inactive: [6] 21.7% [100 µM] | [7] 31% [100 µM] | [8] 22.5% [100 µM] | [9] 46.4% [100 µM]
